Assay outcomes as filed in PubChem BioAssay.
Rows were chosen to be rich in hits. Some 10% of all compounds tested hit in one or more screens of this group.
RORg inh – qHTS for inhibitors of ROR gamma transcriptional activity | Nuclear receptor ROR-gamma (Mus musculus), P51450 | Drosophila S2 Gal4-RORgamma UAS-luciferase reporter, 20 h | Potency, µM (highest dose often 53.6 µM), hits mostly inhibitors | 310,000 tested, 5.4% active; further: nearly all actives have a fitted effect of over 60% in size
Target sequence (P51450 whole entry, looked up, the tested form may be a part): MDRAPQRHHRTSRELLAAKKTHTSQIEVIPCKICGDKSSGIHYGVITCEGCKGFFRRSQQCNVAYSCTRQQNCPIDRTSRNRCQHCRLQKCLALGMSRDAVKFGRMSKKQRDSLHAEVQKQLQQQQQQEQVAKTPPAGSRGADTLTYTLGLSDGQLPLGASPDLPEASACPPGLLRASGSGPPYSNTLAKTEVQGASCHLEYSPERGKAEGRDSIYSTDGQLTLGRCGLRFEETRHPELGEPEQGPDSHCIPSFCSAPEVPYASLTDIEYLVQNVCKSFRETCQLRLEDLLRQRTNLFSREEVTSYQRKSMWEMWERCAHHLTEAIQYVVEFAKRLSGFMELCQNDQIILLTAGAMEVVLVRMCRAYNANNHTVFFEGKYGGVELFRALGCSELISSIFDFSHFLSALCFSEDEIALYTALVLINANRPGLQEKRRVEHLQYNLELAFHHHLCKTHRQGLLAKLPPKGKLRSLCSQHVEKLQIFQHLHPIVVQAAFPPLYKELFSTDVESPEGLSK
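Luciferase reporter read in Schneider cells carrying Gal4-RORγ (mouse) and UAS-Photinus luciferase; cells given compound 1 h before 700 uM copper sulfate induction, then incubated 20 h at ambient temperature.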
SW480 rerep – A quantitative high throughput screen for small molecules that induce DNA re-replication in SW480 colon adenocarcinoma cells | SW480 DNA re-replication, Hoechst DNA content imaging, 48 h | Potency, µM (top dose mostly 46.1 µM), most hits filed as activators | 340,000 tested, 1.8% active | AID 624297, 2012; further: nearly all actives have a fitted effect of over 55% in size
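DNA re-replication was detected as more nuclei of elevated Hoechst intensity after 48 hr exposure to compound (23 nL pinned per well of 250 cells).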
MCF10A rereplic – A quantitative high throughput screen for small molecules that induce DNA re-replication in MCF 10a normal breast cells | MCF 10A DNA re-replication, Hoechst nuclear intensity, 48 h | Potency, µM (series often up to 46.1 µM), usual class: activators | 350,000 tested, 2.9% active | AID 624296, 2012; further: nearly all actives have a fitted effect of over 50% in size
ELG1 repair inh – qHTS screen for small molecules that inhibit ELG1-dependent DNA repair in human embryonic kidney (HEK293T) cells expressing luciferase-tagged ELG1; HEK293T ELG1-luciferase reporter, luminescence, 16 h; DNA damage induced by 5-fluorouridine; Potency, µM (doses to about 46.1 µM), actives largely listed as inhibitors; 330,000 tested, 2.3% active; further: nearly all actives have a fitted effect of over 55% in size
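HEK293T cells expressing luciferase-tagged ELG1 (2,000/well) received 5-Fluorouridine plus compound or DMSO for 16 hr at 37 °C. Luciferase was read by ONE-Glo luminescence after 30 min at room temperature.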
Gal4-VP16 FLuc – VP16 counterscreen qHTS for inhibitors of ROR gamma transcriptional activity; Drosophila S2 Gal4-VP16 UAS-luciferase, luminescence, 20 h; Potency, µM (titrated, usually from 53.6 µM), usual class: inhibitors; 310,000 tested, 3.5% active; AID 2546, 2010;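 further: Gal4-VP16 expression switched on by copper sulfate through the metallothionein promoter; nearly all actives have a fitted effect of over 50% in size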
Each line names hits and unclear results; the compound was inactive in the other large screens; ! = not active in a repeat. The call rests on the fitted dose curve; in most records, active means well fitted curve in the direction sought with a large enough effect; inconclusive means small, poorly fitted or top-dose-only effect, or another doubt; inactive means no such curve, though single readings can be large; an effect the other way counts as inactive or inconclusive.

Cc1cccnc1NC(=S)NC(=O)c1cncc(Br)c1	RORg inh 5µM, SW480 rerep inconclusive, ELG1 repair inh inconclusive, Gal4-VP16 FLuc inconclusive
CC(C)c1ccc(NC(=S)N2CCCC2)cc1	RORg inh 10µM, ELG1 repair inh inconclusive, Gal4-VP16 FLuc inconclusive
COCc1cc(C)nc(SCC[N+](C)(C)CC(=O)c2ccccc2)c1C#N	none
CC1(C)Cc2c(sc3[nH]c(=S)n(Cc4ccccc4)c(=O)c23)CO1	ELG1 repair inh inconclusive, Gal4-VP16 FLuc 0.891µM
O=C(Nc1nccs1)c1ccc(Cl)c(S(=O)(=O)N2CCOCC2)c1	RORg inh 15.8µM, ELG1 repair inh 20.6µM, Gal4-VP16 FLuc inconclusive
COc1ccccc1NC(=S)NC(=O)c1ccc(Cn2cc(Br)cn2)cc1	RORg inh 7.9µM, MCF10A rereplic inconclusive, Gal4-VP16 FLuc inconclusive
COc1ccc(C(=O)c2ccc(OC)c(Br)c2)cc1Br	Gal4-VP16 FLuc inconclusive
CC(C)c1ccccc1NC(=S)NC1CCCCC1	RORg inh 0.447µM, Gal4-VP16 FLuc 10µM
CCOc1ccc(Nc2nnc(SCc3nc4ccccc4c(=O)[nH]3)s2)cc1	MCF10A rereplic 10.3µM
O=C(NCCO)/C(=C\c1ccco1)NC(=O)c1ccco1	SW480 rerep inconclusive
O=C(Nc1ccccc1C(=O)Nc1nnc(C(F)(F)F)s1)c1ccccc1Cl	RORg inh inconclusive, SW480 rerep inconclusive, MCF10A rereplic inconclusive, ELG1 repair inh 5.17µM, Gal4-VP16 FLuc 15.8µM
CC1CC2=C(NC(=S)NC2c2ccccc2F)/C(=C/c2ccccc2F)C1 (centres undefined)	RORg inh 2.8µM, MCF10A rereplic inconclusive, Gal4-VP16 FLuc 6.3µM
Cc1cccc(C)c1OCC(=O)Nc1cc(Cl)ccc1-n1cncn1	none (no result: RORg inh, Gal4-VP16 FLuc)
Clc1ccccc1N=C1SCCS1	RORg inh inconclusive
CCNc1ncc2nc(-c3ccc(F)cc3)c(=O)n(-c3ccccc3)c2n1	Gal4-VP16 FLuc inconclusive (no result: SW480 rerep, MCF10A rereplic, ELG1 repair inh)
Cc1[nH]nc(-c2cccnc2)c1N=NN(C)C	SW480 rerep 2.6µM, MCF10A rereplic 1.6µM (no result: RORg inh, ELG1 repair inh, Gal4-VP16 FLuc)
CC1CC(C)(C)NC(=S)N1CCC(=O)NCCc1ccc(Cl)cc1 (centres undefined)	RORg inh 1.6µM, Gal4-VP16 FLuc 7.9µM
S=C(Nc1ccccc1Cl)NC1CC2CCCC(C1)N2C1CC1 (centres undefined)	RORg inh 11µM
CCN1C=CC(=C2C(=O)c3ccccc3C2=O)C=C1	RORg inh inconclusive, ELG1 repair inh inconclusive, Gal4-VP16 FLuc 0.32µM
CCOC(=O)c1sc(NC(=O)c2cc3ccccc3o2)nc1C	RORg inh 3.98µM, ELG1 repair inh inconclusive, Gal4-VP16 FLuc inconclusive
Cc1ccc(C)c(Sc2ccc(S(=O)(=O)Nc3ccc(C(=O)O)cc3)cc2)c1	none (no result: RORg inh, Gal4-VP16 FLuc)
Cc1cc(=O)[nH]c(SCCOc2ccc(OC(C)C)cc2)n1	ELG1 repair inh inconclusive, Gal4-VP16 FLuc inconclusive
Cc1ccc(C(=O)OC(C)CN2C(C)CCCC2C)cc1 (centres undefined)	none
O=C1OCCN1C(=O)[C@H]1[C@H](c2ccc([N+](=O)[O-])cc2)C(c2ccc(F)cc2)=NN1c1ccc(Br)cc1	ELG1 repair inh inconclusive
O=C(N/N=C/c1cccc2ccccc12)c1cc2ccccc2o1	MCF10A rereplic 12µM (no result: RORg inh, Gal4-VP16 FLuc)
COc1ccc(C(O)C2=CCCC2=O)cc1 (centres undefined)	none (no result: SW480 rerep, MCF10A rereplic, ELG1 repair inh)
COc1ccc(Nc2nc(-c3cc4cccc(OC)c4oc3=O)cs2)cc1	MCF10A rereplic inconclusive, ELG1 repair inh inconclusive
